Here are results for 44 sequences from the supplement of paper PMC11417369.

± gives the standard deviation of the averaged measurements. In all, about 25,000 sequences were measured (“ln(normalized median fluorescence intensity)”: median about 10, highest 2% from about 12 on). This is one part of a sample in which the highest values are shown more often than they occur.

The subject of this experiment is PfAP2-G AP2 domain (GST-tagged). The experiment is described as follows: gcPBM binding intensity (ln(normalized median fluorescence intensity)); higher = stronger DNA binding. In outline:
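In this array assay, P. falciparum DNA-binding domains with a GST tag, expressed in E. coli, were applied for 1 h to primer-extended double-stranded 36-bp intergenic genomic probes and negative controls on an Agilent 4 × 180k array. Bound protein was visualised with Alexa488 anti-GST antibody at 488 nm. Binding intensity is the highest Masliner-normalised natural-log median intensity across replicate spots of either probe orientation.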
With “AATAGGGTCATTCAAAAAAAAAAAAAATAATAATAC [CACACA_negctrl_site644]”, the “gcPBM binding intensity (ln)” value is 10.1 ± 0.29.

Consider “TTATTTTTTTTTTTTTGTACACAATTTGACACATTA [XGTACX_site7983]”, for which the “gcPBM binding intensity (ln)” value was found to be 11.5 ± 0.91.

Consider “TTTTTTTTTTTTTTTTTTTGTCTTATATATTACGGA [CACACA_negctrl_site322]”, for which the “gcPBM binding intensity (ln)” value was determined as 9.64 ± 0.67.

Turning to “CACTTTTTTTAAATGTGTACGTATATGAAAATATCA [XGTACX_site4854]”, the “gcPBM binding intensity (ln)” value amounted to 11.7 ± 1.

For “ATATATATCGGACACACACACATGTTTTAAAACTAT [CACACA_site4218]”, the “gcPBM binding intensity (ln)” value stood at 10.9 ± 0.64.

On to “CAATTTATAAAGAAAACACACATATACATAAATACA [CACACA_site4829]”, for which the “gcPBM binding intensity (ln)” value was determined as 10.2 ± 0.16.

Take “TATATTTATACAATATGTACATATTATATATATATA [XGTACX_site3098]”: the “gcPBM binding intensity (ln)” value turned out to be 11 ± 0.59.

On to “TTTGTATAATACATGTGTACGTATTTTTATATAAAT [XGTACX_site8656]”, for which the “gcPBM binding intensity (ln)” value was 11.6 ± 0.95.

For the sequence “AATGTTAAAAATGAAAGTACATGGAATTTATTATTT [XGTACX_site4095]”, the “gcPBM binding intensity (ln)” value was 11 ± 0.56.

Take “CATATTGGTATGCTCATGCACTTTTATTTTGTTATT [GTGCAC_site9553]”: the “gcPBM binding intensity (ln)” value turned out to be 10.2 ± 0.13.

As for “ATATGGAATAATACGCGTACACACATATATATATTA [XGTACX_site307]”, the “gcPBM binding intensity (ln)” value came out at 11.7 ± 1.

With “AATTGTACGTAGGGGTATAAAAGCTTAAAAATGGGG [CACACA_negctrl_site1392]”, the “gcPBM binding intensity (ln)” value is 11.6 ± 0.91.

“TGGTGTTTTTTTTAATGTACTTATAAAATAATACAT [XGTACX_site6574]”: the “gcPBM binding intensity (ln)” value amounted to 11.4 ± 0.83.

As to “TCATTCATATGTTACACACACACACGCACATAAAAA [CACACA_site7514]”, the “gcPBM binding intensity (ln)” value was 10.5 ± 0.35.

Turning to “GCTTCTTAATATCATACACACATAGATATATTTATA [CACACA_site5676]”, the “gcPBM binding intensity (ln)” value was found to be 9.925 ± 0.078.

Turning to “TGTTATTATTTGTACACACACATATAGATCCTTGTT [CACACA_site7667]”, the “gcPBM binding intensity (ln)” value was 11.3 ± 0.83.

As for TTTCTTTTTAAATAGGTGCATATTTTTATAAATATA, the “gcPBM binding intensity (ln)” value worked out at 10.1 ± 0.38.

On to “AACAGATAAAAGGGTACACACATATATACATGTACA [CACACA_site225]”, for which the “gcPBM binding intensity (ln)” value was determined as 11.6 ± 0.88.

In the case of “TCATTTTAAGGAAAAAGTACAAAATAATATGTTCCT [XGTACX_site1903]”, the “gcPBM binding intensity (ln)” value came out at 11 ± 0.65.

Regarding “ATTCTGAATGTTATGCGTACATATTAATCCTATTTA [XGTACX_site1216]”, the “gcPBM binding intensity (ln)” value turned out to be 11.5 ± 0.93.

Consider “TATACAATATAAAATACACACGCACCCAAAAAAAAA [CACACA_site9174]”, for which the “gcPBM binding intensity (ln)” value amounted to 10.6 ± 0.4.

In the case of “TAAGTCGCCAAAAGGTGTACACATAATGCATTATCA [XGTACX_site8852]”, the “gcPBM binding intensity (ln)” value is 11.8 ± 0.79.

Take “TTGTTCTATTTAAGTAGTACATACACACACATATAC [XGTACX_site8484]”: the “gcPBM binding intensity (ln)” value amounted to 11.5 ± 0.71.

Turning to “AAAAAAATAACAAAGTGTACTTTTATATTTTACATA [XGTACX_site8954]”, the “gcPBM binding intensity (ln)” value is 11.3 ± 0.93.

With “AAAATAACGAGTCAAACACACATATATATATATATA [CACACA_site2039]”, the “gcPBM binding intensity (ln)” value was 10.1 ± 0.25.

With “TATAATAAAATATTTTGTACGTATATTTTAATATTT [XGTACX_site2582]”, the “gcPBM binding intensity (ln)” value was found to be 11.2 ± 0.72.

As for “TATTTTATATGATAGGTGCATTTTTTTTTTTTTTTT [GTGCAC_site9757]”, the “gcPBM binding intensity (ln)” value is 10.4 ± 0.48.

For “AAAAAAAATTAGGAAACATGCATGTCCCGATAAATA [TGCATGCA_site149]”, the “gcPBM binding intensity (ln)” value was 10.28 ± 0.049.

For “TGGAATAATACGCGTACACACATATAAATATTAATA [CACACA_site6211]”, the “gcPBM binding intensity (ln)” value came out at 11.7 ± 0.91.

Take “TCCCACTGTTATATTGAAAAAAAAAAAAAAAAAAAA [TGCATGCA_negctrl_site288]”: the “gcPBM binding intensity (ln)” value worked out at 9.82 ± 0.5.

As for “AAACATGATTATTATAGTACAATTATAATTATTATA [XGTACX_site2590]”, the “gcPBM binding intensity (ln)” value is 10.8 ± 0.59.

Take “TGAAATAAAATTTGTACACACATATTTATTTATATA [CACACA_site6421]”: the “gcPBM binding intensity (ln)” value came to 11.2 ± 0.97.

In the case of “TTTTTTTTTTTTTTTTGTACATAATTATATATTTAC [XGTACX_site7540]”, the “gcPBM binding intensity (ln)” value stood at 10.9 ± 1.

Take “TTTGTTAATATAAAAACACACAAAAATAACATAAAA [CACACA_site2619]”: the “gcPBM binding intensity (ln)” value came out at 10.2 ± 0.22.

As for “TTATGTTCTTTAAAACCACACACCCCCCAACCCCCC [CACACA_site8742]”, the “gcPBM binding intensity (ln)” value turned out to be 11.6 ± 0.87.

“AAAAAACACCCATACACACACACACCGATATATATA [CACACA_site5808]”: the “gcPBM binding intensity (ln)” value amounted to 10.1 ± 0.18.

Turning to “CGCATGCAATGTTAATGTACATATATATATATATGT [XGTACX_site3316]”, the “gcPBM binding intensity (ln)” value turned out to be 11.7 ± 0.64.

For “TTTTACAAATGTTTTACACACACATAATTGTATCAA [CACACA_site4166]”, the “gcPBM binding intensity (ln)” value was 10.1 ± 0.13.

As to “TAATTATTATTAATAGTACACACTATGGCATTTCAA [CACACA_site2488]”, the “gcPBM binding intensity (ln)” value was 11.1 ± 0.84.

Turning to “TCTTGAAAAAGAATCAATCGGTCGACAAAAAAAAAA [CACACA_negctrl_site1099]”, the “gcPBM binding intensity (ln)” value is 10.4 ± 0.24.

On to “ATACGCACACATATATGTACATATTGTATATATATA [XGTACX_site3962]”, for which the “gcPBM binding intensity (ln)” value came out at 11.2 ± 0.71.

In the case of “GTACCTATTTCATACACACACACACCCAAACAAACA [CACACA_site976]”, the “gcPBM binding intensity (ln)” value turned out to be 10.7 ± 0.51.

With “TTTCTCCCATTTTTTAGTACACAAAATATATATGTA [XGTACX_site7218]”, the “gcPBM binding intensity (ln)” value is 11.7 ± 1.1.

For the sequence “AAAGAAAAAAAAAAAAGTACATAAATATAAAAAGAA [XGTACX_site6753]”, the “gcPBM binding intensity (ln)” value worked out at 11.5 ± 0.89.
